Among the test systems are HCT-15 colon; HT29 colon; SNB-75 CNS; SNB-19 CNS; U251 CNS; PC-3 prostate; SK-MEL-5 melanoma; UACC-62 melanoma; LOX IMVI melanoma; SK-MEL-28 melanoma; SK-MEL-2 melanoma; EKVX NSCLC; SN12C renal; UO-31 renal; TK-10 renal; ACHN renal; CAKI-1 renal; A498 renal; CCRF-CEM leukemia; MOLT-4 leukemia.
What all share (test): NCI-60 one-dose screen, 48 h (100 = growth as untreated, 0 = no growth, -100 = all killed)
Holding throughout (conditions): 10 µM unless noted

Compounds without any hit were thinned out: in the full panel of roughly 83,000, 20% have a hit.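 Cell lines were cultured in 96-well plates, exposed to a single compound concentration, and assessed for percent growth 48 hours later.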 A number with no mark means an inactive call. Calls of active or inactive are those of the source. The calls were made as follows: active = growth percent below 10; inactive = the rest.

Take `COc1ccc2c(O)c(/C=C3\N=Nc4ncccc43)oc2c1C[C@@H]1CCNC[C@H]1F`: the growth with HCT-15 colon is -1.3% (active); with HT29 colon it was 5.21% (active); in the assay on SNB-75 CNS, -57.3% (active); in the assay on SNB-19 CNS it was 1.93% (active); in the assay on U251 CNS, -84.7% (active); with PC-3 prostate, -29.1% (active). Further, the growth was 5.56% (active) with SK-MEL-5 melanoma; -33.2% (active) in the assay with UACC-62 melanoma; -93% (active) in the assay with LOX IMVI melanoma; 5.44% (active) in the assay on SK-MEL-28 melanoma; -17.9% (active) in the assay on SK-MEL-2 melanoma; -5.63% (active) in the assay with EKVX NSCLC. The growth was -28.2% (active) in the assay on SN12C renal; -14.5% (active) with UO-31 renal; -2.3% (active) in the assay on TK-10 renal; -52.7% (active) in the assay with ACHN renal; 1.53% (active) in the assay with CAKI-1 renal; -32.1% (active) with A498 renal. The growth with CCRF-CEM leukemia is -17.4% (active); in the assay with MOLT-4 leukemia it was -9.39% (active).
Consider `C/C(Cc1ccc(Cl)cc1)=C(\c1ccc(OCCN2CCCCCC2)cc1)c1ccc(OC(=O)c2ccccc2)cc1`, for which the growth with HCT-15 colon is 14.1%; in the assay on HT29 colon, 6.24% (active); in the assay with SNB-75 CNS, 77.3%; in the assay on SNB-19 CNS it was 50.3%; with U251 CNS, 37.8%; with PC-3 prostate it was 19.4%. For the same molecule, the growth was 35.3% with SK-MEL-5 melanoma; -3.38% (active) in the assay with UACC-62 melanoma; -21.8% (active) in the assay with LOX IMVI melanoma; -1.89% (active) in the assay with SK-MEL-28 melanoma; 77.4% in the assay on SK-MEL-2 melanoma; 78.8% with EKVX NSCLC. Moreover, the growth was 11.2% in the assay on SN12C renal; 24% in the assay with UO-31 renal; 67% with TK-10 renal; 68.9% in the assay on ACHN renal; 52.6% in the assay with CAKI-1 renal; 76.1% in the assay with A498 renal. Further, the growth in the assay with CCRF-CEM leukemia was -4.75% (active); with MOLT-4 leukemia, 9.42% (active).
Consider `CCN(CC)CCOc1ccc(Nc2ncc3cc(-c4c(Cl)cccc4Cl)c(=O)n(CCOC)c3n2)cc1`, for which the growth in the assay on HCT-15 colon is 12.9%; in the assay on HT29 colon it was -22.6% (active); with SNB-75 CNS, -39.9% (active); in the assay on SNB-19 CNS, 18.4%; in the assay with U251 CNS, 0.141% (active); in the assay on PC-3 prostate it was 60%. Further, the growth in the assay on SK-MEL-5 melanoma is 13.6%; with UACC-62 melanoma, 32.1%; in the assay on LOX IMVI melanoma it was -77.6% (active); with SK-MEL-28 melanoma it was 36.9%; in the assay on SK-MEL-2 melanoma it was 34.8%; in the assay on EKVX NSCLC, 27.3%. Besides, the growth with SN12C renal is 10.5%; in the assay with UO-31 renal, -88.9% (active); with TK-10 renal it was -55.5% (active); in the assay on ACHN renal, 5.69% (active); in the assay with CAKI-1 renal, 2.96% (active); with A498 renal, -75.9% (active). Besides, the growth is 4.55% (active) with CCRF-CEM leukemia and 1.6% (active) in the assay with MOLT-4 leukemia.
On to `CN(C)Cc1ccc(NC(=O)c2cncc(C#Cc3cnc(N)c4ncccc34)c2)cc1C(F)(F)F`, for which the growth was -50.6% (active) in the assay on HCT-15 colon; -50.1% (active) in the assay with HT29 colon; 82.2% in the assay on SNB-75 CNS; -8.43% (active) in the assay with SNB-19 CNS; -57.5% (active) with U251 CNS; 92.2% with PC-3 prostate. The growth in the assay with SK-MEL-5 melanoma is 24.8%; in the assay on UACC-62 melanoma, 45.1%; in the assay on LOX IMVI melanoma it was -79.9% (active); with SK-MEL-28 melanoma, -83.1% (active); with SK-MEL-2 melanoma it was 40.5%; in the assay with EKVX NSCLC it was 89.4%. Also, the growth in the assay on SN12C renal was 69.9%; in the assay with UO-31 renal, -82% (active); in the assay on TK-10 renal it was 110%; in the assay on ACHN renal it was -81.8% (active); in the assay with CAKI-1 renal it was 83%; in the assay with A498 renal, 60.6%. Further, the growth in the assay with CCRF-CEM leukemia was -6.13% (active); with MOLT-4 leukemia, 43.5%.
Consider `Cc1nn(C)c2ncnc(N/N=C/c3cccc(O)c3O)c12`, for which the growth in the assay on HCT-15 colon is 28.9%; in the assay on HT29 colon, 62.5%; in the assay with SNB-75 CNS it was 38.6%; with SNB-19 CNS it was 19.7%; in the assay with U251 CNS it was 15.7%; with PC-3 prostate, 35.9%. Also, the growth with SK-MEL-5 melanoma was -41.4% (active); in the assay on UACC-62 melanoma it was -8.29% (active); with LOX IMVI melanoma it was 4.98% (active); in the assay on SK-MEL-28 melanoma, 11.4%; in the assay with SK-MEL-2 melanoma, 31.5%; with EKVX NSCLC it was 6.94% (active). Further, the growth in the assay on SN12C renal is 7.54% (active); with UO-31 renal it was -13.4% (active); with TK-10 renal, 28.7%; in the assay on ACHN renal, 4.41% (active); with CAKI-1 renal, 6.5% (active); with A498 renal, 26.6%. Besides, the growth was -16.7% (active) with CCRF-CEM leukemia and 3.79% (active) with MOLT-4 leukemia.
For the molecule `CCN(CC)C(=O)CC1=C(C)/C(=C/c2[nH]c(-c3ccc[nH]3)cc2OC)N=C1C`, the growth in the assay on HCT-15 colon is 1.25% (active); with HT29 colon, 12.4%; in the assay on SNB-75 CNS, 14.2%; with SNB-19 CNS, 42.4%; in the assay on U251 CNS it was 23.9%; in the assay with PC-3 prostate it was 3.87% (active). The growth with SK-MEL-5 melanoma was -59.3% (active); in the assay on UACC-62 melanoma, -51.8% (active); in the assay with LOX IMVI melanoma, -58.8% (active); in the assay on SK-MEL-28 melanoma, 25.6%; in the assay on SK-MEL-2 melanoma it was -36.1% (active); with EKVX NSCLC, 32.7%. For the same molecule, the growth is 29.1% in the assay with SN12C renal; -59.3% (active) in the assay with UO-31 renal; 28.2% in the assay with TK-10 renal; 1.61% (active) in the assay with ACHN renal; -8.05% (active) with CAKI-1 renal; -8.32% (active) in the assay on A498 renal. Moreover, the figures for the growth in the assay with CCRF-CEM leukemia and in the assay with MOLT-4 leukemia were 25.8% and 12.4%, respectively.
With `C[C@H]1[C@H](C)CC[C@]2(C(=O)NCCNCCN)CC[C@]3(C)C(=CC[C@@H]4[C@@]5(C)CCC(=O)C(C)(C)[C@@H]5CC[C@]43C)[C@H]12`, the growth was 13.1% in the assay with HCT-15 colon; 4.06% (active) with HT29 colon; 65% in the assay with SNB-75 CNS; 71.6% with SNB-19 CNS; -28.6% (active) with U251 CNS; 38.5% in the assay with PC-3 prostate. For the same molecule, the growth in the assay on SK-MEL-5 melanoma is 85.3%; in the assay with UACC-62 melanoma it was 77.5%; with LOX IMVI melanoma, -76.7% (active); with SK-MEL-28 melanoma, 81.5%; with SK-MEL-2 melanoma, 91.4%; with EKVX NSCLC, 79.4%. Further, the growth with SN12C renal is 68.2%; in the assay with UO-31 renal, 60.3%; in the assay with TK-10 renal it was 74%; in the assay on ACHN renal, 77.1%; with CAKI-1 renal it was 61.5%; in the assay on A498 renal it was 75%. Also, the growth in the assay on CCRF-CEM leukemia is -11.7% (active); in the assay with MOLT-4 leukemia, -9.76% (active).

The record behind these values is PubChem BioAssay (NCI).
